Measurements as given in PubChem BioAssay (EPA / NIEHS).
Values joined by “and” are separate entries in the source; they are usually repeats but may differ in a detail not shown here. Equal values may be shown once. Active and inactive are the calls of the source. Rule for the calls: active = hit-call score of the fitted dose curve at least 0.9, where 1 is the maximum; inactive = score below 0.9.

read-out: Macrophage colony-stimulating factor (MCSF), CSF1 (gene 1435); test: BSK_LPS_MCSF: BioMAP Diversity Plus: LPS Assay for Macrophage colony-stimulating factor (MCSF) Biomarker Activity (AID 2283083); conditions: primary human HUVEC with PBMC; actives raise or lower the signal
How it was run: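 Bidirectional fitting against DMSO was applied to M-CSF levels read by ELISA at 24 h post-dose. The system pairs human umbilical vein endothelium with peripheral blood mononuclear cells; parallel SRB staining tracked cytotoxicity.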

SMILES | outcome | AC50
O=C(c1ccccc1)C1CCCCC1 | inactive | 
S=C(S)NCCNC(=S)S.[Mn+2].[S-]C([S-])=NCCN=C([S-])[S-].[Zn+2] | inactive | 
OB(O)O | inactive | 
CCN(Cc1c(F)cccc1Cl)c1c([N+](=O)[O-])cc(C(F)(F)F)cc1[N+](=O)[O-] |  | 11.6 µM (active)
CCCCC(CC)COC(=O)c1ccccc1C(=O)O (stereo not given) | inactive | 
c1ccc(Nc2ccccc2)cc1 | inactive | 
CCOC(=O)C(C)Oc1ccc(Oc2cnc3cc(Cl)ccc3n2)cc1 (stereo not given) | inactive | 
CC(C)CCCCCCc1ccc(O)cc1 |  | 9.04 µM (active)
N#CSCSc1nc2ccccc2s1 |  | 2.25 µM (active) and 6.78 µM (active)
CCCN(CCC)c1c([N+](=O)[O-])cc(C(F)(F)F)c(N)c1[N+](=O)[O-] |  | 20 µM (active)
O=C(O)c1ccccc1 | inactive | 
O=C(O)C1(C(=O)Nc2ccc(Cl)cc2Cl)CC1 | inactive | 
CC(=O)S[C@@H]1CC2=CC(=O)CC[C@]2(C)[C@H]2CC[C@@]3(C)[C@@H](CC[C@@]34CCC(=O)O4)[C@H]12 |  | 22 µM (active)
CCCN(CCC)C(=O)SCC | inactive | 
Cc1nn(C)c(Oc2ccccc2)c1C=NOCc1ccc(C(=O)OC(C)(C)C)cc1 |  | 3.48 µM (active)
CCCCOCCOCCOCc1cc2c(cc1CCC)OCO2 | inactive | 
CC1(C)C(C=C(Cl)Cl)C1C(=O)OCc1cccc(Oc2ccccc2)c1 (stereo not given) |  | 4.63 µM (active)
CCOC(=O)C(C)Oc1ccc(Oc2nc3ccc(Cl)cc3o2)cc1 (stereo not given) | inactive | 
CCC(O)=C1C(=O)CC(C(=O)O)CC1=O (stereo not given) | inactive | 
CCSC(=O)N(CC(C)C)CC(C)C | inactive | 
C[C@]12CC[C@@H]3c4ccc(O)cc4C[C@@H](CCCCCCCCCS(=O)CCCC(F)(F)C(F)(F)F)[C@H]3[C@@H]1CC[C@@H]2O (stereo not given in full) | inactive | 
COC(=O)c1ccc(I)cc1S(=O)(=O)NC(=O)Nc1nc(C)nc(OC)n1 | inactive | 
C#C[C@]1(O)CC[C@H]2[C@@H]3CCC4=CC(=O)CC[C@@H]4[C@H]3CC[C@@]21CC |  | 14.5 µM (active)
CCOC(=O)c1ccc(O)cc1 | inactive | 
c1ccc2[nH]c(-c3cscn3)nc2c1 | inactive | 
CCNc1nc(N)nc(Cl)n1 | inactive | 
CCCCOC(=O)C(C)Oc1ccc(Oc2ccc(C(F)(F)F)cn2)cc1 (stereo not given) | inactive | 
CCOC(=O)NCCOc1ccc(Oc2ccccc2)cc1 |  | 14.7 µM (active)
CSC(=O)c1cccc2nnsc12 | inactive | 
CC(C)(c1ccc(O)cc1)c1ccc(O)cc1 | inactive | 
